Records with an inconclusive call do not appear. Calls of active or inactive are those of the source. Calls come from the whole dose curve; as a rule, active = well fitted curve in the direction sought with a large enough effect; inconclusive = small, poorly fitted or top-dose-only effect, or another doubt; inactive = no such curve, though single readings can be large or run the other way.
target: Protein phosphatase 1D (Homo sapiens) (UniProt O15297); assay: Rhodamine-PBP qHTS Assay for Modulators of WT P53-Induced Phosphatase 1 (WIP1) (AID 1347425); settings: recombinant WIP1, Rhodamine-PBP phosphate fluorescence, real-time; series mostly up to 57.5 µM
Sequence (O15297 whole entry, looked up): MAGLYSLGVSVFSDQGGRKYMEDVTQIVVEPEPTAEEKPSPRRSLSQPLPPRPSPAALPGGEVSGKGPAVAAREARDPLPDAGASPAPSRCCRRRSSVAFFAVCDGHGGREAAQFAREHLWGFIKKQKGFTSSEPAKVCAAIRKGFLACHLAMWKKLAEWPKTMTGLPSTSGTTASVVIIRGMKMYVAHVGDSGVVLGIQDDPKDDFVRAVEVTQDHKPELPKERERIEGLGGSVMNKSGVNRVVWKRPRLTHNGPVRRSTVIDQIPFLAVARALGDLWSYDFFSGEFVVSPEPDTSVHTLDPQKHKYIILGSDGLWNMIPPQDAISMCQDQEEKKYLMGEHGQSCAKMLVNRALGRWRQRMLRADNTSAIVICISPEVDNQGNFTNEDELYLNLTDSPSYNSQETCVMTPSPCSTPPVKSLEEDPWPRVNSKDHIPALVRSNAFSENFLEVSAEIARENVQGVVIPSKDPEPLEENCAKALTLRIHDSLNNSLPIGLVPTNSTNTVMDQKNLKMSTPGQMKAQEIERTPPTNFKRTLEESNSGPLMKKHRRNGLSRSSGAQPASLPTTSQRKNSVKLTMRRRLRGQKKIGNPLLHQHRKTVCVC
Text: Assay Provider (PI): Nathan Coussens Ph.D.
National Center for Advancing Translational Sciences (NCATS), Rockville, MD
National Institute of Health (NIH), Bethesda, Maryland
WT P53-Induced Phosphatase 1 (WIP1) is a member of the magnesium-dependent serine/threonine protein phosphatase (PPM) family and is induced by P53 in response to DNA damage. In several human cancers, the WIP1 protein is overexpressed, which is generally associated with a worse prognosis. Although WIP1 is an attractive therapeutic target, no potent, selective, and bioactive small-molecule modulator with favorable pharmacokinetics has been reported. Phosphatase enzymes are among the most challenging targets for small molecules because of the difficulty of achieving both modulator selectivity and bioavailability. Another major obstacle has been the availability of robust and physiologically relevant phosphatase assays that are suitable for high-throughput screening.
Here, we describe two orthogonal biochemical WIP1 activity assays that utilize phosphopeptides from native WIP1 substrates. We optimized a RapidFire MS assay to quantify the enzymatically dephosphorylated peptide reaction product in a 384-well format. Additionally, a redshifted Rhodamine-PBP fluorescence assay was optimized in a 1,536-well format to enable real-time WIP1 activity measurements through the detection of the orthogonal reaction product, Pi. We validated these two optimized assays by quantitative high-throughput screening against the National Center for Advancing Translational Sciences (NCATS) Pharmaceutical Collection and used secondary assays to confirm and evaluate inhibitors identified in the primary screen.
SEQUENCE No. (e.g., 1, 2, 3, etc.); […] (e.g., Cells, Incubation, Reagent, etc.); VALUE; DESCRIPTION
1; Reagent; 3 uL; WIP1 (6.7 nM), Rh-PBP (13.3 uM), columns 1-48
3; Library Compounds; 23 nL; NCATS Pharmaceutical Collection, column 5-48
4; Control Compounds; DMSO in column 2, GSK2830371 (57.5 uM, final) in 3-fold serial dilutions in column 3, GSK2830371 (1.15 uM, final) in column 4
5; Time; 1 hr; incubation
6; Detection; fluorescence (f0); ViewLux, excitation filter = 525 nm, emission filter = 598 nm
7; Reagent; 1 uL; VEPP-pS-QETFS (40 uM), columns 2-48
8; Detection; fluorescence (f1); ViewLux, excitation filter = 525 nm, emission filter = 598 nm
NOTES (numbers refer to sequence above)
1 & 2; Black medium binding Greiner 1536-well plates (# 789176-F); assay buffer: 50 mM Tris-HCl pH 7.5, 30 mM MgCl2, 1mM TCEP, 0.1 mM EGTA, 75 ug/mL BSA; dispensed with a BioRaptr liquid handler (Beckman Coulter).
3 & 4; Kalypsys pintool (equipped with 1536 pinhead, Wako USA) transfer. Tip wash sequence: DMSO, methanol, 3 sec vacuum dry.
5; Room temperature incubation.
7; VEPPL-pS-QETFS in assay buffer dispensed with a BioRaptr; final reaction conditions: 5 nM WIP1, 10 uM VEPPL-pS-QETFS, 10 uM Rh-PBP, 50 mM Tris-HCl pH 7.5, 30 mM MgCl2, 1 mM TCEP, 0.1 mM EGTA, 75 ug/mL BSA.
8; Measurement taken at 1 min intervals for 11 min. Delta readout = f1 - f0.

Compound	outcome
NS(=O)(=O)Cc1noc2ccccc12	inactive
CCCCNc1ccc(C(=O)OCCOCCOCCOCCOCCOCCOCCOCCOCCOC)cc1	inactive
O=C(NC1CCN(CCc2c[nH]c3ccccc23)CC1)c1ccccc1	inactive
CCCCCCCCCCCCCC[N+](C)(C)Cc1ccccc1	inactive
CC(=O)Nc1ccc(CC(=O)O)cc1	inactive
CN1CCN(C2=Nc3cc(F)ccc3Cc3ccccc32)CC1	inactive
NC(=O)c1ccccc1O	inactive
CCNC(=O)NCc1cccc(Cl)c1	inactive
CCNC(=O)/C=C/c1cccc(Br)c1	inactive
OC[C@H]1O[C@@H]2O[C@H]3[C@H](O)[C@@H](O)[C@@H](O[C@H]4[C@H](O)[C@@H](O)[C@@H](O[C@H]5[C@H](O)[C@@H](O)[C@@H](O[C@H]6[C@H](O)[C@@H](O)[C@@H](O[C@H]7[C@H](O)[C@@H](O)[C@@H](O[C@H]8[C@H](O)[C@@H](O)[C@@H](O[C@H]1[C@H](O)[C@H]2O)O[C@@H]8CO)O[C@@H]7CO)O[C@@H]6CO)O[C@@H]5CO)O[C@@H]4CO)O[C@@H]3CO	inactive
Cc1ccccc1OCC(O)CO (stereo not given)	inactive
CCN(CC)CCOc1ccccc1C(=O)CCc1ccccc1	inactive
NCCNC(=O)c1ccc(Cl)cn1	inactive
O=C1[C@H](CC[C@H](O)c2ccc(F)cc2)[C@@H](c2ccc(O)cc2)N1c1ccc(F)cc1	inactive
CC(=O)Nc1ccc(OC(=O)c2ccccc2OC(C)=O)cc1	inactive
CN(C)CCOC(c1ccc(Cl)cc1)c1ccccn1 (stereo not given)	inactive
CN(C)CCOC(=O)C(c1ccccc1)C1(O)CCCC1 (stereo not given)	inactive
CN1CCC[C@@H]1CCO[C@](C)(c1ccccc1)c1ccc(Cl)cc1	inactive
C=C[C@@]1(C)CC(=O)[C@]2(O)[C@@]3(C)[C@@H](O)CCC(C)(C)[C@@H]3[C@H](O)[C@H](OC(C)=O)[C@@]2(C)O1	inactive
O=C(CCCN1CC=C(n2c(=O)[nH]c3ccccc32)CC1)c1ccc(F)cc1	inactive

Compound	outcome
O=C(CN1CCN(Cc2ccc3c(c2)OCO3)CC1)N1c2ccccc2Sc2ccccc21	inactive
CCOc1ccccc1C(N)=O	inactive
CCCCNC(=O)NS(=O)(=O)c1ccc(N)cc1	inactive
CC(C)CCCC(C)N (stereo not given)	inactive
CCOc1ccc(NC(C)=O)cc1	inactive
CCCCC(CC)COC(=O)/C=C/c1ccc(OC)cc1 (stereo not given)	inactive
FC(F)(F)C(F)(F)C(F)(F)C(F)(F)C(F)(F)C(F)(F)C(F)(F)C(F)(F)Br	inactive
CN1CCN(c2c(F)cc3c(=O)c(C(=O)O)cn4c3c2SCC4)CC1	inactive
CN(C)CCN1C(=O)c2ccccc2N(C)c2ccccc21	inactive
O=C(Nc1ccccc1)OCC(CN1CCCCC1)OC(=O)Nc1ccccc1 (stereo not given)	inactive
O=C(O)CCNC(=O)c1ccccc1	inactive
C[C@H]1O[C@@H](O[C@H]2CC[C@@]3(C)[C@H](CC[C@@H]4[C@@H]3C[C@@H](O)[C@]3(C)[C@@H](C5=CC(=O)OC5)CC[C@]43O)C2)C[C@H](O)[C@@H]1O[C@H]1C[C@H](O)[C@H](O[C@H]2C[C@H](O)[C@H](O[C@@H]3O[C@H](CO)[C@@H](O)[C@H](O)[C@H]3O)[C@@H](C)O2)[C@@H](C)O1	inactive
CN1CCN(CCC(=O)N2c3ccccc3Sc3ccc(C(F)(F)F)cc32)CC1	inactive
CC(C)Cc1ccc(CC(=O)O)cc1	inactive
CN(Cc1ccc(C(C)(C)C)cc1)Cc1cccc2ccccc12	inactive
CC(C)(C)NC[C@H](O)COc1nsnc1N1CCOCC1	inactive
CCC1NC(=O)c2cc(S(N)(=O)=O)c(Cl)cc2N1 (stereo not given)	inactive
CC1(C)OC[C@@H]2O[C@@]3(C(=O)O)OC(C)(C)O[C@H]3[C@@H]2O1	inactive
C/C=C/C=N/NC(=O)c1ccncc1	inactive
Cc1ccc(O)c([C@H](CCN(C(C)C)C(C)C)c2ccccc2)c1	inactive

From PubChem BioAssay (NCATS)
